# Tested on: SGK2
# Conditions: concentration: 1 μM, replicates: in singlicate; n = 1
# 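Note: KINOMEscan kinase panel screen.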
row,Structure (SMILES),%Inh [%]
1,COc1cc(Nc2nccc(-c3c(-c4cccc(NC(=O)c5c(F)cccc5F)c4)nn4ncccc34)n2)cc(OC)c1OC [GSK327238],0
2,COCCOCCOc1cc2ncc3c4ccc(C#N)cc4[nH]c3c2cc1OC,58
3,Cc1ccc(C(=O)Nc2ccc(Nc3ccnc4cc(-c5nccs5)ccc34)cc2O)cc1.Cl [GW494702],0
4,CC(=O)N1CCN(c2ccc(Nc3nccc(-c4sc(C(C)C)nc4-c4cccc(NS(=O)(=O)c5cccc(Cl)c5)c4)n3)cn2)CC1 [GSK1660437],0
5,COc1cccc(C(=O)Nc2cccc(Oc3ccc4nc(NC(=O)C5CC5)cn4n3)c2)c1,0
6,Cc1cccc(NC(=O)Nc2ccc(Oc3ncnc4ccn(C)c34)cc2)c1,0
7,Cc1ccc(S(=O)(=O)Nc2ccc(Nc3nccc(Nc4cccc5[nH]ncc45)n3)cc2)cc1 [GSK581271],9
8,O=C(Nc1ccccc1F)NC1CCN(c2ccnc(Nc3ccc(F)cc3)n2)CC1 [GSK1379800],0
9,Nc1n[nH]c2cnc(-c3ccccc3)cc12 [SB-642124],31
10,c1ccc(-c2n[nH]cc2Nc2ccnc3ccccc23)nc1 [GW694077],61

# Tested on: SGK3
# Conditions: concentration: 1 μM, replicates: in singlicate; n = 1
row,Structure (SMILES),%Inh [%]
1,CN(c1ccc(NC(=O)Nc2cc(C(F)(F)F)ccc2F)cc1)c1ccnc(Nc2ccc(S(N)(=O)=O)cc2)n1 [GW809893],22
2,Nc1ncnc2c1nc(-c1ccccc1)n2-c1ccccc1 [SKF-97293],16
3,CN1CCN(CCCNc2nccc(-c3c(-c4ccc(F)cc4)nn4cc(C(F)(F)F)ccc34)n2)CC1 [GW621581],0
4,O=C(Nc1cccc(-c2nn3ccccc3c2-c2ccnc(Nc3cccc(C(F)(F)F)c3)n2)c1)c1c(F)cccc1F [GSK292658],8
5,COc1cc(Nc2nccc(N3CCC(NC(=O)Nc4cccc(C(C)=O)c4)C3)n2)cc(OC)c1OC (centres unmarked) [GSK1379753],0
6,Cl.Cl.NCC(C(=O)Nc1cc(Br)c(-c2ccnc3[nH]ccc23)s1)c1ccccc1 (centres unmarked) [GSK1269851],24
7,COc1ccc(Nc2nccc(NCCNC(=O)c3cc4ccccc4s3)n2)cc1 [GSK1379896],0
8,Cc1ccc(F)c(C(=O)Nc2cccc(-c3nn4ccccc4c3-c3ccnc(Nc4cccc(F)c4)n3)c2)c1F [GSK361061],2
9,Cl.Cl.NCC(NC(=O)c1cc(-c2ccccc2)c(-c2ccnc3[nH]ccc23)s1)c1ccccc1 (centres unmarked) [GSK1321561],15
10,Cc1cccc(Nc2nc(N[C@H]3CCNC3)ncc2C(N)=O)c1.Cl [GSK2197149],0
11,COc1cccc(C2=C(Nc3ccc(Cl)c(C(=O)O)c3)C(=O)NC2=O)c1 [SB-390769],100
12,O=C(Nc1cccc(-c2nn3ccccc3c2-c2ccnc(Nc3cccc(F)c3)n2)c1)c1c(F)ccc(F)c1Cl [GSK357952],2
13,COc1cccc(NC(=O)NC2CCN(c3ccnc(Nc4cc(OC)c(OC)c(OC)c4)n3)C2)c1 (centres unmarked) [GSK1379763],7
14,O=c1[nH]cc(-c2ccc(N3CCOCC3)cc2)c2sc(-c3cn[nH]c3)cc12 [GSK2276055],13
15,CC(C)(C)c1ccc2nccc(Nc3cccc(O)c3)c2c1 [GW856795],0
16,COc1ccc(Nc2nccc(N3CCC(NC(=O)Nc4cccc(OC)c4)C3)n2)cc1 (centres unmarked) [GSK1379742],0
17,CCS(=O)(=O)c1ccc(OC)c(Nc2nccc(-c3c(-c4cccc(NC(=O)c5c(F)cccc5F)c4)nn4ncccc34)n2)c1 [GSK326180],0
18,CC(C)c1nc(-c2cccc(NS(=O)(=O)c3c(F)cccc3F)c2F)c(-c2ccnc(Nc3ccc(N4CCOCC4)nc3)n2)s1 [GSK2008607],28
19,Fc1ccc(-c2ncn(C3CCNCC3)c2-c2ccnc(Oc3ccc(-c4ccccc4)cc3)n2)cc1 [SB-245391],12

row,Structure (SMILES),%Inh [%]
1,O=C(Nc1n[nH]c2cc(-c3ccoc3)ccc12)C1CC1 [SB-738481],28
2,Nc1ncc(-c2cccnc2)c2scc(-c3ccc4c(c3)CCN4C(=O)Cc3ccccc3)c12 [GSK683281],10
3,Nc1ncc(-c2ccc3nccc(-c4ccncc4)c3c2)cc1S(=O)(=O)N1CCOCC1 [GSK1627798],7
4,C[C@@H]1CC[C@@H](C(=O)Nc2ccccc2)CN1c1cc(-c2ccc3c(N)n[nH]c3c2)nc(N)n1 [GSK2286062],0
5,Cn1cc(-c2ccc3c(c2)CCN3C(=O)Cc2cccc(F)c2)c2c(N)ncnc21 [GSK2603358],2
6,Cc1ccc(C(=O)N2CC[C@@H](O)C2)cc1-n1c(C)cc(OCc2ccc(F)cc2F)c(Br)c1=O,0
7,CN1CCN(Cc2cccc(-c3ccc4c(Nc5ccc(Oc6ccccc6)cc5)ccnc4c3)c2)CC1 [GW578342],1
8,CN(C)S(=O)(=O)c1cc(-c2ccc3nccc(-c4cccc(S(N)(=O)=O)c4)c3c2)cnc1N [GSK1669921],16
9,COc1cc(Nc2nccc(-c3c(-c4cccc(NC(=O)c5c(F)cccc5F)c4)nn4ncccc34)n2)cc(OC)c1OC [GSK327238],1
10,COCCOCCOc1cc2ncc3c4ccc(C#N)cc4[nH]c3c2cc1OC,47
11,Cc1ccc(C(=O)Nc2ccc(Nc3ccnc4cc(-c5nccs5)ccc34)cc2O)cc1.Cl [GW494702],0
12,CC(=O)N1CCN(c2ccc(Nc3nccc(-c4sc(C(C)C)nc4-c4cccc(NS(=O)(=O)c5cccc(Cl)c5)c4)n3)cn2)CC1 [GSK1660437],19
13,COc1cccc(C(=O)Nc2cccc(Oc3ccc4nc(NC(=O)C5CC5)cn4n3)c2)c1,23
14,Cc1cccc(NC(=O)Nc2ccc(Oc3ncnc4ccn(C)c34)cc2)c1,0
15,Cc1ccc(S(=O)(=O)Nc2ccc(Nc3nccc(Nc4cccc5[nH]ncc45)n3)cc2)cc1 [GSK581271],0
16,O=C(Nc1ccccc1F)NC1CCN(c2ccnc(Nc3ccc(F)cc3)n2)CC1 [GSK1379800],9
17,Nc1n[nH]c2cnc(-c3ccccc3)cc12 [SB-642124],74
18,c1ccc(-c2n[nH]cc2Nc2ccnc3ccccc23)nc1 [GW694077],47
